Source: PubChem
Vc quorum ag – inducers of Vibrio cholerae quorum light production without autoinducers | V. cholerae BH1578 lux reporter, luminescence, 6 h | activation, % at 18.7 µM | actives 0.16% (n = 350,000) | AID 588436; in the data active = activation mostly above about 9.7%, no sharp cut-off
3CLpro inhibitor – SARS-CoV 3CLpro protease inhibition; actives 0.14% (n = 290,000); recombinant SARS-CoV 3CLpro, quenched FRET peptide cleavage; inhibition, % at 6 µM; P0C6X7; in the data active = inhibition above about 12%
Mtb FBA inh – inhibits M. tuberculosis FBA enzyme | P9WQA3 | purified M. tuberculosis FBA, fluorescence read-out | inhibition, % at 1 µM | actives 2.3% (n = 360,000) | AID 588726;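 note: 0% = vehicle and 100% = reference inhibitor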
Target sequence (P9WQA3 whole entry, looked up): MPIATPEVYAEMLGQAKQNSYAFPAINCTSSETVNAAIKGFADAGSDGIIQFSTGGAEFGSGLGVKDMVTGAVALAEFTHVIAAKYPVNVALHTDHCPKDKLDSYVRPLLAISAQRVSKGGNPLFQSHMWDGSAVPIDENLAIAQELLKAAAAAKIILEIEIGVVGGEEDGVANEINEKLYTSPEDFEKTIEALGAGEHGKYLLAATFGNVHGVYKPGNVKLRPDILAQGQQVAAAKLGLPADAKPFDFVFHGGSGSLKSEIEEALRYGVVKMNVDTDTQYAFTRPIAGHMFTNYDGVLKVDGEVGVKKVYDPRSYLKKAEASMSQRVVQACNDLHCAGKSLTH
PrPC TRFRET – inhibitors of human cell surface prion protein PrPC | P04156 | TR-FRET read-out | inhibition, % at 13.8 µM | actives 0.43% (n = 370,000); in the data active = inhibition above about 24%; note: 0% = median of the test wells and 100% = reference compound wells
GDH-TPI counter-1 – GDH-TPI coupled enzyme inhibition counter-screen. GDH-TPI coupled enzyme counterscreen, NADH absorbance. actives 1.2% (n = 360,000). AID 588335. inhibition, % at 4.8 µM; in the data active = inhibition above about 30%;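 note: 0% = DMSO wells and 100% = wells lacking the enzyme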
Mtb FBA inh conf – Mtb FBA inhibition, confirmed. shares compounds with Mtb FBA inh. purified M. tuberculosis FBA, fluorescence read-out. inhibition, % at 1 µM. actives 78% (n = 5,600);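 note: 0% = vehicle wells and 100% = reference inhibitor wells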
GDH-TPI counter-2 – counter-screen for M. tuberculosis FBA inhibitors: GDH-TPI coupled enzyme inhibition; shares compounds with Mtb FBA inh; GDH-TPI coupled enzyme counterscreen, fluorescence; inhibition, % at 1 µM; actives 81% (n = 5,600); AID 652141; in the data active = inhibition above about 10%
An asterisk follows results filed as active; i = inactive; x = not tested or not shown; + = active, no number. In the library only some 3.9% were active in any assay of this set; here they are far more common. Cut-off read from the data, not from the text of the source, unless noted: active = inhibition above about 27%; inactive = the rest.

SMILES | Vc quorum ag | 3CLpro inhibitor | Mtb FBA inh | PrPC TRFRET | GDH-TPI counter-1 | Mtb FBA inh conf | GDH-TPI counter-2
CC(=O)Nc1ccc(S(=O)(=O)N2CCC3(CC2)CC(=O)c2ccccc2O3)cc1 | -0.6 | x | 8.0 | -3.5 | 1.8 | x | x
Cc1oc2c(c(C)cc3oc(=O)c(CC(=O)N[C@@H](CC(C)C)C(=O)O)c(C)c32)c1C | i | -1.5 | 30.5* | -0.1 | 10.8 | 84.8* | 63.9*
CC(C)[C@H](NC(=O)c1ccccc1)C(=O)N1CCC[C@H]1C(=O)NCCc1ccccc1Cl | x | x | x | -0.4 | x | x | x
CC(=O)Nc1ccc(-c2ccnc3c2CC(C)(C(=O)Nc2ccc4c(c2)OCO4)O3)cc1 (centres undefined) | i | x | 0.2 | -3.3 | 14.2 | x | x
COc1ccc(C2NC(=O)c3ccccc3N2)c(OC)c1OC (centres undefined) | -3.7 | x | 76.6* | 3.4 | -0.4 | 74.6* | 65.5*
CCc1ccc(-c2nc(SCC(=O)c3c(N)n(C)c(=O)n(C)c3=O)n[nH]2)cc1 | -1.2 | x | 29.2* | 6.3 | 2.6 | 69.0* | 55.8*
CCCCN1CC(=O)N2[C@H](c3ccc(OC)cc3)[C@@H]3C(=O)N(CC)C(=O)[C@@H]3[C@]2(C)C1=O | i | -1.4 | 1.3 | x | 4.4 | x | x
O=C(Nc1ccc(F)c(Cl)c1)c1cc(C2CCCCN2C(=O)c2ccc3c(c2)CCO3)on1 (centres undefined) | i | x | -0.7 | -6.1 | -1.8 | x | x
CCN1CCSc2ccc(C(=O)NCc3cc(Br)ccc3OC)cc21 | -0.2 | 3.5 | 36.6* | 11.0 | -7.3 | 101.6* | 75.8*
Brc1cccc(-c2nc3ccc(Br)cn3c2Cc2ccccc2)c1 | x | x | 2.4 | 4.0 | x | x | x
CCN(CC)c1ccc(NC(=O)COC(=O)COc2ccccc2[N+](=O)[O-])cc1 | 0.0 | 2.3 | -0.6 | -4.5 | 12.5 | x | x
CCOC(=O)Cn1cnc2c(nnn2-c2ccc(F)cc2)c1=O | -2.5 | -2.6 | -2.7 | 5.6 | -2.9 | x | x
COc1ccc(Sc2cccc3c2S(=O)(=O)N(C2CC2)C[C@@H](COCc2ccccc2)O3)cc1OC | x | x | x | 7.4 | x | x | x
CC1(c2nnc(-c3cccc(Cl)c3)o2)CC(c2ccc(F)cc2)=NO1 (centres undefined) | -1.3 | x | -1.3 | 8.4 | 3.5 | x | x
COc1ccc(NC(=O)c2sc(=O)n(Cc3ccc4ccccc4c3)c2C)cc1OC | i | x | 0.8 | 13.5 | -8.2 | x | x
CN(C)CCNC(=O)c1coc(=O)c(Br)c1 | -0.2 | -2.4 | 66.3* | 4.6 | 10.0 | + | +
O=C(CCc1nnc(Cc2c[nH]c3ccccc23)o1)NCCC1CCCCO1 (centres undefined) | i | x | -1.2 | -1.7 | 10.2 | x | x
Cc1cc(=O)oc2cc(OCC(=O)N3CCC(C(=O)O)(c4ccccc4)CC3)ccc12 | -0.4 | -0.8 | 27.8* | 1.4 | 12.8 | 18.8 | 26.1*
CCOC(=O)c1oc2nc3c(cc2c1N)COC(C)(C)C3 | i | -3.4 | 45.5* | -4.5 | 11.8 | 11.9 | 16.6*
Fc1ccc2cc(-c3ccccc3F)ncc2c1 | i | x | 1.8 | -1.2 | 4.9 | x | x
Cc1ccc(C(=O)COC(=O)C2CC3CCCC(C2)C3=O)cc1[N+](=O)[O-] (centres undefined) | 5.9 | x | 0.6 | -6.2 | -8.6 | x | x
CCOC(=O)NN1C(=O)c2ccccc2NC1c1ccccn1 (centres undefined) | -0.6 | 5.3 | 29.8* | 3.6 | 4.1 | 105.0* | 76.7*
O=C(Nc1ccccc1)c1ccccc1N=Cc1cccc(O)c1 | -0.1 | 5.2 | 41.2* | -4.9 | 7.5 | 51.4* | 39.8*
Cc1ccc(CN2CCSc3ccc(C(=O)NCc4cccnc4)cc32)cc1 | -0.6 | 1.6 | 69.2* | 3.0 | -0.8 | 26.0 | 23.0*
CN1CCN(C(=S)SCc2nc(N)nc(Nc3ccc(F)cc3)n2)CC1 | -2.3 | 4.5 | -0.9 | -3.4 | -7.1 | x | x
SMILES | Vc quorum ag | 3CLpro inhibitor | Mtb FBA inh | PrPC TRFRET | GDH-TPI counter-1 | Mtb FBA inh conf | GDH-TPI counter-2
CCNc1nc(SCC(=O)Nc2ccc(Cl)c(Cl)c2)nc(N2CCOCC2)n1 | -0.3 | 8.6 | 1.7 | 8.2 | -3.7 | x | x
Cc1ccc(-c2ccc(CCC(=O)O)n2CC2CCCO2)cc1 (centres undefined) | 2.7 | 4.1 | 40.7* | 0.5 | -1.3 | 91.7* | 60.1*
Cc1cc(=O)oc2cc(OCC(=O)N3CCN(Cc4ccccc4)CC3)ccc12 | i | x | 35.2* | 8.2 | 16.8 | 9.3 | -3.3
COc1ccc(C(=O)Nc2ccc3[nH]ncc3c2)cc1 | -0.7 | -1.4 | -1.5 | -1.0 | -1.5 | x | x
CCCCCc1c(O)c2ccccc2[nH]c1=O | -0.4 | -4.9 | 29.0* | -1.1 | 14.7 | 61.8* | 51.1*
O=C1CN(C(=O)COC(=O)CCC(=O)c2ccc(F)cc2)c2ccccc2N1 | 0.8 | x | 2.5 | 1.7 | -0.4 | x | x
CCCCOc1ccc(C(=O)N2CCN(c3ccc(N4CCOCC4)nn3)CC2)cc1 | 0.6 | x | 30.2* | -8.4 | 5.2 | 6.5 | -6.2
CN1CCN(NC(=O)c2cc(-c3ccc(Cl)s3)nc3ccccc23)CC1 | 0.1 | -1.8 | 73.0* | -5.4 | 12.6 | 65.2* | 41.6*
CCCCCCn1c(-c2ccc(Cl)cc2Cl)csc1=Nc1ccccc1 | x | x | x | 0.8 | x | x | x
COc1ccc(-c2cc(C(F)(F)F)n3nc(C(=O)NCc4ccco4)cc3n2)cc1 | i | 0.7 | 47.0* | -18.1 | 34.2* | 106.4* | 79.8*
O=C(CSc1nnc(-c2ccc(Cl)cc2)o1)N1CCOCC1 | -0.3 | 3.1 | 1.6 | 9.7 | 0.7 | x | x
COc1ccc(CNC(=O)COc2cc3c(c4oc(=O)cc(C)c24)CCC(C)(C)O3)cc1 | -0.4 | 5.9 | 43.3* | -4.5 | 21.6 | + | 170.9*
CC(C)(C)CC(C)(C)Nc1c(-c2ccc(O)cc2)nc2cnccn12 | -0.7 | -1.9 | 59.2* | 4.4 | 15.5 | + | +
Cc1cc(NC(=O)CSc2ncc(C(=O)O)n2-c2ccc(F)cc2)no1 | i | x | 0.3 | 3.6 | -3.8 | x | x
Clc1cccc(N/N=C/c2ccc(N3CCOCC3)cc2)c1 | -5.3 | -0.1 | 2.1 | 14.8 | 9.4 | x | x
CCOC(=O)CC1(C)NC(=O)c2c(C)sc(C(=O)OCC)c2N1 (centres undefined) | 3.1 | -7.7 | 54.9* | -4.7 | 16.9 | 2.5 | -1.8
CCOC(=O)c1nc2cc3n(c(CC(C)C)c-2c1C)CC(C)=C3C | -0.5 | 4.7 | 27.4* | -2.0 | 5.9 | 118.5* | 88.0*
Cc1c(OCC(=O)N2CCC(C(=O)O)CC2)ccc2c3c(c(=O)oc12)CCC3 | -0.5 | -0.8 | 14.8 | 6.1 | 24.5 | x | x
O=C(Nc1c(-c2ccc3c(c2)OCO3)[nH][nH]c1=O)c1ccccc1 | x | x | 5.3 | -0.5 | x | x | x
Cc1cc2c(c(=O)n1CC1CCCO1)C(c1ccco1)C(C#N)=C(N)O2 (centres undefined) | -0.4 | -3.3 | 31.6* | -2.6 | 12.2 | 40.8* | 37.9*
